Only some compounds are listed: those with a hit (about 4.7% of all), similar ones and a draw of the others.
EBI2 antag – antagonists of human EBI2 receptor; P32249; EBI2 beta-arrestin recruitment, luminescence, 7a,25-OHC stimulated; inhibition, % at 5 µM; 0.81% of 360,000 active; in the data active means inhibition above about 38%;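 further: enzyme fragment complementation signal reports receptor beta-arrestin coupling in cells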
Target sequence (P32249 whole entry, looked up, the tested form may be a part): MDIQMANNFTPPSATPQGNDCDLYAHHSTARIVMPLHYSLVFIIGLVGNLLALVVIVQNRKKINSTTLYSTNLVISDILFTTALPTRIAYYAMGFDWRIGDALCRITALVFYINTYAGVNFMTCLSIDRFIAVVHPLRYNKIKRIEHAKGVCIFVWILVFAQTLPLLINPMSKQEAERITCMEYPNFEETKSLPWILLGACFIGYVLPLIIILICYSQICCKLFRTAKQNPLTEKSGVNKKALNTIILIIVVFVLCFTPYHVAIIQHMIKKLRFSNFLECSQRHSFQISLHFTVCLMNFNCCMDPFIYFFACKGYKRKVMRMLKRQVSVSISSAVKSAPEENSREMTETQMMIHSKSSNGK
tim10-1 inh – tim10-1 yeast growth inhibition; S. cerevisiae tim10-1 ts strain growth, BacTiter-Glo, 24 h; inhibition, % at 20 µM; 2.2% of 330,000 active;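 active means inhibition of at least 40%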;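 further: mutant grown at 25 °C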
PfHsp90 set2 – inhibits growth of yeast expressing Plasmodium falciparum Hsp90 | S. cerevisiae expressing PfHsp90, BacTiter-Glo ATP, 48 h; yeast lacking PDR1 and PDR3 efflux regulators | inhibition, % at 9.4 µM | 0.32% of 310,000 active;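 active means every replicate shows inhibition above about 80%, whatever the replicate mean, limit read from the data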
TIM10 inh – TIM10 yeast growth inhibition. S. cerevisiae TIM10 strain growth, BacTiter-Glo luminescence, 24 h. inhibition, % at 10 µM. 1.4% of 330,000 active;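 active means inhibition of 40% or more at the single tested concentration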;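 further: wild-type TIM10 isogenic control strain grown at permissive 25 °C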
tim23-1 inh – inhibits growth of tim23-1 mutant yeast; inhibition, % at 20 µM; S. cerevisiae tim23-1 growth, BacTiter-Glo luminescence, 24 h; 1.3% of 330,000 active; AID 463212;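 active means growth inhibition of the mutant yeast at or above 50%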;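 further: temperature-sensitive mutant grown at 25 °C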
SKKanGAS inh – inhibitors of SKKanGAS S. pyogenes growth in kanamycin (SK-promoter or general growth effect) | BacTiter-Glo, 6 h | inhibition, % at 7.5 µM | 1.3% of 300,000 active | AID 1662;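 active means mean replicate score, as percent of positive control median, at least 50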;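 further: strain carries kanamycin resistance gene driven by streptokinase promoter and grows in 40 µg/ml kanamycin; loss of luminescence reflects streptokinase promoter inhibition or plain growth inhibition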
TIM10 conf – TIM10 yeast growth inhibition, confirmed. 63% of 4,600 active. inhibition, % at 10 µM. S. cerevisiae tim10 strain growth, BacTiter-Glo luminescence, 24 h. shares compounds with TIM10 inh. AID 463215;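 active means inhibition of yeast growth at or above a set limit in either of two replicates at 10 µM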; further: this counterscreen used the strain with wild-type TIM10
tim23-1 confirm – tim23-1 yeast growth inhibition, confirmed; 83% of 4,400 active; AID 463218; inhibition, % at 20 µM; S. cerevisiae tim23-1 growth, BacTiter-Glo luminescence, 24 h; shares compounds with tim23-1 inh;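 active means inhibition above about 39% in either of two replicate wells at 20 µM, limit read from the data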;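 further: temperature-sensitive tim23-1 mutant grown at 25 °C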
EBI2 conf – EBI2 (human) antagonism, single concentration confirmation; shares compounds with EBI2 antag; EBI2 beta-arrestin luminescence, 7a,25-OHC antagonism; 29% of 2,400 active; inhibition, % at 5 µM;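 active means inhibition of at least 50%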
EBI2 agonist – counter-screen for EBI2 antagonists: EBI2 agonist activity | activation, % at 5 µM | 2,400 tested, under 10 active | AID 652000 | EBI2-expressing cells, agonist mode, luminescence, 60 min; 0% vehicle, 100% 7α,25-dihydroxycholesterol control | shares compounds with EBI2 antag;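 active means activation of at least 50%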
bGal cs – inhibits E. coli beta-galactosidase, counter-screen for EBI2 antagonists. shares compounds with EBI2 antag. purified beta-galactosidase, luminescent Galacton Star, 15 min. inhibition, % at 5 µM. 1% of 2,400 active;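 active means replicate-average signal at least 3 plate SD below neutral wells, shown as high inhibition, flagging enzyme-inhibiting false positives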;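 further: higher means stronger loss of beta-gal luminescence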
A number is an active result; n = inactive; u = inconclusive; x = no result shown.

SMILES	EBI2 antag	tim10-1 inh	PfHsp90 set2	TIM10 inh	tim23-1 inh	SKKanGAS inh	TIM10 conf	tim23-1 confirm	others
O=S1(=O)CC(N2CCN(CCO)CC2)CN1Cc1cn(Cc2ccc(F)cc2)nn1 (stereo not drawn)	n	x	x	x	x	x	x	x
CCSc1nnc(NC(=O)C2CC(=O)N(Cc3ccccc3)C2)s1 (stereo not drawn)	n	n	x	n	n	n	x	x
CC(=O)Nc1cccc(NC(=O)C(=O)c2cn(CC(=O)N3CCCC3)c3ccccc23)c1	n	x	x	x	x	x	x	x
COc1cc(-c2coc3c(C(=O)NCc4ccc(C(F)(F)F)cc4)cccc23)ccc1O	n	x	x	x	x	x	x	x
CC(=O)N1CCC(C(=O)N2c3ccccc3N=C(c3ccc4c(c3)OCO4)C2C(=O)Nc2c(C)cccc2C)CC1 (stereo not drawn)	n	x	x	x	x	x	x	x
CCC(C)c1ccc(NC(=O)c2cccs2)cc1 (stereo not drawn)	n	n	n	51.8	72.5	n	44.9	73.0
Cc1ccc(/C=C(\C#N)C(=O)N2CCCC2)c(C)c1	n	n	n	44.6	52.4	n	38.6	49.6
COc1cccc(/C=N/Nc2ncnc3scc(-c4ccccc4)c23)c1O	n	n	100.1	54.5	59.0	82.0	67.1	59.7
CCOC(=O)c1cnn(-c2nc(-c3ccc(F)cc3)cs2)c1C(F)(F)F	52.6	n	n	45.3	n	n	n	x	EBI2 conf=55.9;EBI2 agonist=n;bGal cs=n
COC(=O)C[C@@H]1OC[C@H](Cc2ccccc2)N1S(=O)(=O)c1ccc(C)cc1	n	x	x	x	x	x	x	x
CCSc1ccc(/C(N)=N/OC(=O)c2cccs2)cn1	n	n	n	63.0	61.3	n	63.2	73.7
CCn1nc(C)c(CNC(=O)c2cc(COc3ccccc3SC)on2)c1C	n	n	n	n	n	n	x	x
Cc1cc2ncn(-c3ncnc4sc5c(c34)CCCC5)c2cc1C	x	n	x	n	n	n	x	x
COc1ccc(OCC(O)Cn2cnc(-c3ccc(Br)cc3)c2)cc1 (stereo not drawn)	48.2	n	n	51.8	n	n	n	x	EBI2 conf=n;EBI2 agonist=n;bGal cs=n
Nc1c(C(=O)Nc2ccccc2)sc2nc(-c3ccco3)ccc12	n	n	x	67.5	63.7	n	63.5	85.2
c1ccc(NCc2nc3ccccc3n2CCOc2ccccc2)cc1	n	n	n	42.6	52.5	n	50.0	52.0
Oc1c(Br)cc(Br)cc1C=Nc1ccc2c(c1)OCO2	n	n	n	66.4	82.5	n	51.5	72.0
COc1ccc(CC(=O)OCC(=O)NCc2ccc3c(c2)OCO3)cc1OC	n	n	x	n	n	x	x	x
O=C(Nc1ccccc1C(=O)N1CCOCC1)c1ccc(Br)cc1	n	n	n	n	n	n	x	x
CN1C(=S)N(c2cccnc2)C(=O)/C1=C\c1ccc(C(C)(C)C)cc1	n	n	u	55.0	55.2	n	55.8	46.5
Cc1cc([N+](=O)[O-])ccc1NC(=O)c1csc(C)c1C	n	n	n	n	n	n	x	x
CCOC(=O)Cn1nc(C)c(NC(=O)COc2ccc(OC)cc2)c1C	n	n	n	n	n	n	x	x
Cc1cc(S(=O)(=O)c2ccc([N+](=O)[O-])cn2)ccc1Br	n	n	n	44.4	86.3	n	60.5	80.6
Clc1nc(-c2ccccn2)nc2scc(-c3ccccc3)c12	61.2	n	n	49.6	51.9	n	n	58.1
Cc1ccc(-n2sc3ccccc3c2=O)cc1	n	n	n	65.1	59.1	95.6	n	56.5
SMILES	EBI2 antag	tim10-1 inh	PfHsp90 set2	TIM10 inh	tim23-1 inh	SKKanGAS inh	TIM10 conf	tim23-1 confirm	others
O=C(NCCc1ccccc1)C1CCN(S(=O)(=O)c2cccs2)CC1	n	n	n	n	n	n	x	x
CCCOc1ccc(N2C(=O)CC(N3CCOCC3)C2=O)cc1 (stereo not drawn)	n	n	n	n	n	n	x	x
O=C(CN(Cc1ccc(Cl)cc1)C(=O)c1csnn1)NCc1ccccc1	n	n	n	n	n	n	x	x
COC(=O)c1ccc(NC2=C(Cl)C(=O)OC2OC(=O)c2ccccc2)cc1 (stereo not drawn)	n	n	n	41.0	50.3	n	n	42.8
CCc1ccc(NC(=O)CSc2nc3ccccc3c(=O)n2CCCN2CCC(C)CC2)cc1	n	n	x	n	n	n	x	x
O=C1C=C(Nc2ccc(Cl)cc2)CC(c2ccc(Cl)cc2)C1 (stereo not drawn)	80.9	n	x	42.3	n	n	n	x	EBI2 conf=82.4;EBI2 agonist=n;bGal cs=n
COc1ccc(CCNc2ccc(N3C(=O)CC(C)C3=O)cc2[N+](=O)[O-])cc1OC (stereo not drawn)	n	n	n	n	n	n	x	x
NC(=O)C1CCN(c2nc(-c3ccc4ccccc4c3)cs2)CC1	n	n	n	n	n	x	x	x
N#Cc1nc(-c2ccccc2F)oc1NCCc1ccccc1	n	n	n	66.3	56.6	n	60.7	77.9
COc1ccc(NC(=O)C2CCCN2S(=O)(=O)c2ccc3c(c2)C(C)(C)C(=O)N3C)cc1 (stereo not drawn)	n	x	x	x	x	x	x	x
O=C(COCC(=O)NCc1ccccc1)NCc1ccccc1	n	n	n	n	n	n	x	x
COC(=O)C[C@@H]1C[C@H]2c3cc(NS(C)(=O)=O)ccc3O[C@H]2[C@H](CO)O1	n	x	x	x	x	x	x	x
COc1ccc(C/C(N)=N/OC(=O)CCc2ccccc2)cc1	n	n	n	70.9	72.4	n	82.8	78.0
Cn1c(CSc2nc3ccccc3s2)nc2ccccc21	n	n	n	46.0	58.5	n	42.6	64.9
Cc1ccccc1OCC(=O)O/N=C(\N)Cc1ccc(Cl)cc1	n	n	n	83.8	81.9	n	79.4	59.5
COC(=O)[C@@]12C[C@@H](CC(=O)NCc3cccc(C(F)(F)F)c3)C(=O)N(CCc3ccc(OC)c(OC)c3)C1=CCC(C)(C)C2	n	x	x	x	x	x	x	x
CCCc1ccc(OC(=O)c2cccs2)cc1	n	n	n	n	n	n	x	x
Oc1c(Br)cc(Br)cc1C=Nc1ccc2c(c1)OCCO2	n	n	n	55.7	83.7	n	34.2	91.6
O=C(O)CCCC(=O)N1CCN(C(c2ccccc2)c2ccccc2)CC1	n	n	x	n	n	n	x	x
CC1=CC(C)(C)N(C(=O)CN2C(=O)CCC2=O)c2ccc(C)cc21	n	n	n	n	n	n	x	x
COc1ccc(NC(=O)CNC(=O)C2CCCCC2)cc1OC	n	n	n	n	n	x	x	x
COc1ccc2c(c1)C(=O)N1[C@H]3c4cc(C)ccc4OC[C@@H]3[C@H](c3ccccc3)[C@]1(C)C(=O)N2	n	n	n	n	n	x	x	x

Screens as filed in PubChem.
